The supplement of paper PMC6089552
Among all 3,200 compounds or so, about 300 (9.4%) showed activity. Shown is part of a subset that was picked to be rich in actives.

System: A673/TR/shEF
Test: cell viability (LOESS-normalised, relative to median of negative controls) (log2 ratio); higher = more viable cells (less compound effect), active = hit call of the paper (over 3 MAD below the median)
Conditions: treatment time: 72 h
Outline: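 For three days, A673/TR/shEF Ewing sarcoma cells in 384-well plates (1,500 per well) were treated with library compounds at two or more concentrations or with DMSO controls, after doxycycline had been added or withheld 24 h beforehand to induce EWS-FLI1 shRNA knockdown. Viability was read by CellTiter-Glo luminescence on an Envision reader. The data were LOESS-corrected per plate, divided by the median of negative controls and log2-transformed.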

[1] = 0.25 µM, library screen: screen2, EWS-FLI1 expression: high (no doxycycline)
[2] = 0.25 µM, library screen: screen2, EWS-FLI1 expression: low (doxycycline-induced shRNA knockdown)
[3] = 2.5 µM, library screen: screen2, EWS-FLI1 expression: high (no doxycycline)
[4] = 2.5 µM, library screen: screen2, EWS-FLI1 expression: low (doxycycline-induced shRNA knockdown)
[5] = 0.25 µM, library screen: screen1, EWS-FLI1 expression: high (no doxycycline)
[6] = 0.25 µM, library screen: screen1, EWS-FLI1 expression: low (doxycycline-induced shRNA knockdown)
[7] = 2.5 µM, library screen: screen1, EWS-FLI1 expression: high (no doxycycline)
[8] = 2.5 µM, library screen: screen1, EWS-FLI1 expression: low (doxycycline-induced shRNA knockdown)

Measured: cell viability (log2)

CCCCCCCCCCCCCC(=O)O[C@@H]1[C@@H](C)[C@@]2(O)[C@@H](C=C(CO)C[C@]3(O)C(=O)C(C)=C[C@@H]23)[C@@H]2C(C)(C)[C@]12OC(C)=O
active: [1] -0.184 | [2] -0.159 | [3] -0.478 | [4] -0.292

Oc1ccc2c3c1O[C@H]1c4[nH]c5ccccc5c4C[C@@]4(O)C(C2)N(CC2CC2)CCC314 (stereo partly specified)
inactive: [1] 0.0893 | [2] 0.051 | [3] 0.0722 | [4] 0.0157

C[C@]12CCC3C(CC[C@H]4C[C@H](O)CC[C@]34C)C1CC[C@@H]2C(=O)CO (stereo partly specified)
inactive: [1] 0.139 | [2] 0.0931 | [3] 0.0348 | [4] 0.0492

ClC1=C(Cl)C2(Cl)C3C(Cl)C(Cl)CC3C1(Cl)C2(Cl)Cl (stereo unspecified)
inactive: [5] 0.143 | [6] 0.19 | [7] 0.185 | [8] 0.0908

CC(N)C(O)c1ccc(O)c(O)c1 (stereo unspecified)
inactive: [5] 0.119 | [6] 0.0592 | [7] 0.146 | [8] 0.151

C#CCN[C@H](C)Cc1ccccc1
inactive: [1] 0.265 | [2] 0.101 | [3] 0.0823 | [4] 0.137

COc1cc2c(cc1OC)[C@H]1C(=O)c3ccc4c(c3O[C@H]1CO2)C[C@@H](C(C)C)O4
active: [5] -1.56 | [6] -0.67 | [7] -2.2 | [8] -0.747

COc1cc2c(cc1OC)-c1c(oc3c4c(ccc3c1=O)OC(C(C)C)C4)CO2 (stereo unspecified)
inactive: [5] 0.0422 | [6] 0.0484 | [7] 0.122 | [8] 0.0221

C=C(C)[C@H]1Cc2c(ccc3c2O[C@@H]2COc4cc(OC)c(OC)cc4[C@@H]2C3=O)O1
active: [5] -1.71 | [6] -0.663 | [1] -0.962 | [2] -0.539 | [7] -2.87 | [8] -1.24 | [3] -2.41 | [4] -0.955 | 25 µM, library screen: screen2, EWS-FLI1 expression: high (no doxycycline) -3.79 | 25 µM, library screen: screen2, EWS-FLI1 expression: low (doxycycline-induced shRNA knockdown) -1.03
inactive: 0.025 µM, library screen: screen2, EWS-FLI1 expression: high (no doxycycline) 0.0593 | 0.025 µM, library screen: screen2, EWS-FLI1 expression: low (doxycycline-induced shRNA knockdown) 0.0961

COc1cc2c(cc1OC)C1C(=O)c3ccc(O)c(CC=C(C)C)c3OC1CO2 (stereo unspecified)
inactive: [5] 0.0263 | [6] 0.0494 | [7] 0.046 | [8] 0.0598

C=C(C)[C@H]1Cc2c(ccc3c(=O)c4c(oc23)COc2cc(OC)c(OC)cc2-4)O1
inactive: [5] 0.0952 | [6] -0.0101 | [7] 0.0848 | [8] -0.0847

COc1cc2c(cc1OC)[C@@H]1C(=O)c3ccc4oc(C(C)C)cc4c3O[C@@H]1CO2
active: [7] -0.307
inactive: [5] 0.0223 | [6] 0.0518 | [8] -0.129

CCOP(=S)(OCC)SCn1c(=O)oc2cc(Cl)ccc21
inactive: [5] 0.0867 | [6] 0.153 | [7] 0.166 | [8] 0.163

CCOCN(C(=O)CCl)c1c(C)cccc1CC
inactive: [5] 0.105 | [6] 0.0121 | [7] 0.0903 | [8] -0.17

CC(=O)O[C@@H]1C2CC[C@@H]3C1(C[C@@H](O)[C@@]1(O)[C@@H](C[C@H](O)C1(C)C)[C@]3(C)O)C[C@@]2(C)O (stereo partly specified)
inactive: [5] 0.0646 | [6] 0.00107 | [7] 0.0644 | [8] 0.0594

COc1cc2occc2c2oc(=O)ccc12
inactive: [5] 0.133 | [6] -0.00777 | [7] 0.146 | [8] 0.0199

CCOC(=O)CC(SP(=S)(OC)OC)C(=O)OCC (stereo unspecified)
inactive: [5] 0.0518 | [6] 0.0626 | [7] 0.101 | [8] 0.14

CN[C@@H]1[C@@H](O)[C@@H](O[C@@H]2[C@@H](O)[C@H](O[C@H]3O[C@H](CN)CC[C@H]3N)[C@@H](N)C[C@H]2N)OC[C@]1(C)O
inactive: [5] 0.0502 | [6] -0.0312 | [7] 0.184 | [8] 0.0476

CC1(C)C2CC(=O)[C@]3(C)C(CC[C@@]4(C)[C@H](c5ccoc5)OC(=O)[C@H]5O[C@]543)[C@@]2(C)C=C[C@@H]1O (stereo partly specified)
inactive: [5] 0.0868 | [6] 0.0799 | [7] 0.177 | [8] 0.105

Oc1cc2c(cc1O)[C@H]1c3ccccc3CN[C@@H]1CC2
inactive: [1] 0.0852 | [2] -0.0099 | [3] 0.117 | [4] 0.00998

CC(C)N(CCC(C(N)=O)(c1ccccc1)c1ccccn1)C(C)C (stereo unspecified)
inactive: [5] 0.118 | [6] 0.068 | [1] 0.102 | [2] 0.0965 | [7] 0.167 | [8] 0.146 | [3] 0.0737 | [4] 0.0918
